Laboratory results taken from PubChem BioAssay AID2289 (National Center for Advancing Translational Sciences (NCATS), 2010).
Values joined by “and” are separate entries in the source; they are usually repeats but may differ in a detail not shown here. Equal entries are not always repeated. The whole screen tested about 340,000 compounds, of which about 3,300 (0.97%) were called active. Roughly 9% stayed inconclusive and do not appear here. Calls follow the shape of the dose curve; as a rule, active = well fitted inhibition curve with a large enough effect; inconclusive = small, poorly fitted or top-dose-only effect, or effect the other way; inactive = flat fitted curve, though single readings scatter. This is one part of the list.

Experiment: qHTS Assay for Modulators of miRNAs and/or Inhibitors of miR-21; also: nearly all actives have a fitted effect of over 55% in size
Conditions: HeLa miR-21-FLuc reporter, luciferase luminescence, 48 h; actives lower the signal
Text: MLSCN Grant: 1 R21 NS059478-01 Assay Provider: Qihong Huang, The Wistar Institute NCGC Assay Overview: MicroRNAs (miRNAs) are endogenously encoded small (~20-25 nucleotides), nonprotein-coding RNAs that are involved in post-transcriptional repression of target messenger RNAs (mRNAs) (Le and Hannon, 2004). Estimated to be involved in the regulation of 30% of all protein-coding mRNAs (Filipowicz et al., 2008), miRNAs play a significant role in many biological processes including cellular differentiation and tissue development (Ghildiyal and Zamore, 2009).
NCGC Assay Protocol Summary: Reagents: HeLa cells stably expressing firefly luciferase (FLuc) under the control of a CMV promoter (upstream) and a miR-21 binding sequence directly downstream of the gene. These cells endogenously express miR-21. Control compounds used were compound C3 (provided by collaborator), N6-phenyladenosine (MP Biomedicals, 0215379625), and DMSO. Assay Summary: 6uL of HeLa miR-21-FLuc cells in assay buffer (DMEM, Invitrogen #21063-029; 10% FBS, HyClone #SH30071.03) were dispensed at 2000cells/well (3.3 x 10^5 cells/mL) into Greiner solid-white TC-treated 1536-well plates using a Multidrop Combi (Thermo Fisher Scientific). Plates were incubated for one hour at 37 degree Celsius, 95% humidity, 5% CO2. These assay plates were then treated with 23nL of compound or DMSO using a Kalypsys pin tool, which allows for delivery of a 24-point titration of each compound to the assay plate, with a final compound concentration ranging from approximately 40uM to 5pM. Assay plates were then incubated for 48 hours. After incubation, plates were allowed to come to RT for one hour prior to delivery of 3uL of 3X luciferase detection reagent. After a 15 minute incubation to allow for cell lysis, luciferase activity was measured using a ViewLux CCD imager (PerkinElmer), with an average exposure time of 2-12 seconds. Keywords: NIH Roadmap, MLPCN, MLSMR, qHTS, miR-21, microRNA, firefly luciferase, FLuc.
Potency is read from the fitted curve at half-maximal effect.

Potency, active:
Brc1c(CSc2nc3ccccc3s2)nc2ncccn12 3.29 µM
Cc1nc2ccc(NC(=O)c3ccco3)cc2s1 7.36 µM
CN(Cc1nc(-c2cccc(Cl)c2)no1)C1CCOCC1 7.36 µM
COc1ccc(O)c(/C=N/N2CCCCC2)c1 5.21 µM
Cc1nc2ccc(NC(=O)c3ccc(Br)o3)cc2s1 2.93 µM
COc1ccc(C(=O)Nc2ccc(N3CCCC3)cc2)cc1OC 4.65 µM
Nc1nnc(-c2ccc(Cl)cc2Cl)s1 8.26 µM
CCN(CC)S(=O)(=O)c1nnc(NC(=O)COc2ccc(Cl)cc2)s1 0.521 µM
N/C(CS(=O)(=O)c1ccccn1)=N\OC(=O)c1ccccc1Cl 4.65 µM
CCc1c(C)sc(NC(=O)c2cccs2)c1C#N 5.21 µM
COCC(=O)Nc1ccc(OCc2ccccc2)cc1 11.7 µM
Cc1ccc(-c2nc3c4ccccc4[nH]c(=O)n3n2)cc1 1.65 µM
Cn1cccc1/C=C1\SC(=O)N(c2ccccc2)C1=O 0.927 µM
COc1ccccc1Nc1ncc2c(n1)CCN(CC(C)C)C2 6.56 µM
Brc1c(CSc2nc3ccccc3o2)nc2ncccn12 7.36 µM
O=C(Cc1c(Cl)cccc1Cl)OCc1ccccn1 18.5 µM
Cc1nc2cc(Cl)c(Cl)cc2nc1C 16.5 µM
COc1cc2sc(NC(=O)c3ccco3)nc2cc1Cl 0.585 µM
COc1ccc(NC(=O)CCCn2c(=O)c3cccn3c3ccccc32)c(OC)c1 2.07 µM
O=C(NC(=S)Nc1ccc2c(c1)C(=O)c1ccccc1C2=O)c1ccc(F)cc1 2.93 µM
Cc1nc(Cl)cc(N/N=C/c2ccc(O)cc2)n1 18.5 µM
O=C1/C(=C/c2ccccc2)CCCc2ccccc21 7.36 µM
NC(=O)NC(=O)C(Nc1ccc(N2CCCCC2)cc1)c1ccccc1 (stereo not given) 13.1 µM
COc1ccc(Cl)cc1C(=O)Nc1ccc2oc(-c3ccc(C(C)(C)C)cc3)nc2c1 4.65 µM
Cc1nn(Cc2ccccc2Cl)c(Cl)c1C(=O)NCCc1ccccc1 2.07 µM
O=C1N/C(=C\c2nc3ccccc3s2)c2ccccc21 0.0736 µM
Cn1c(NC(=O)c2cccc(Cn3cc(Cl)cn3)c2)nc2ccccc21 4.65 µM
Cc1c2ccccc2nc2c(F)c(NC(C)C)c(F)c(F)c12 16.5 µM
CSc1nc2ccc(NC(=O)c3ccco3)cc2s1 1.47 µM
CCCC(=O)Nc1cc2nn(-c3ccccc3)nc2cc1C 0.369 µM
COc1ccccc1C(=O)O/N=C(\N)c1ccccc1Cl 3.29 µM
COc1ccc(Oc2nnc(C)c3ccccc23)cc1 4.14 µM
Cc1ccnc(NC(=O)c2cc3ccccc3oc2=O)c1 0.414 µM
CCN(C(=O)c1cc2ccccc2oc1=O)c1ccccc1 6.56 µM
O=C(O)c1cccc(NC(=S)N/N=C/c2ccccc2OCc2ccc(Br)cc2)c1 11.7 µM
CCc1ccc2nc3n[nH]c(N)c3cc2c1 2.33 µM
O=C(NCCc1ccccc1)c1cc(-c2ccco2)on1 3.29 µM
Cc1nn(Cc2ccccc2)c(Cl)c1C(=O)NCCc1ccccc1 2.33 µM
CC/C(=N/NC(=O)c1ccccc1)c1ccc(OCCN2CCOCC2)cc1 2.93 µM
O=C(O)c1cnn(-c2nc(-c3ccc(Br)cc3)cs2)c1C(F)(F)F 11.7 µM
Oc1c(C2=NCCNC(C(F)(F)F)=C2)ccc2ccccc12 2.07 µM
CCN(CC)C(=O)c1sc2nc(-c3ccccc3)ccc2c1N 1.47 µM
Cc1ccc(-c2cn(-c3ccccc3)c(SCC(=O)NC3CCS(=O)(=O)C3)n2)cc1C (stereo not given) 7.36 µM
COc1cccc(Nc2nc(N)nc(C(F)(F)F)n2)c1 18.5 µM
Cc1occc1C(=O)N/N=C/c1ccc(Br)s1 6.56 µM
CSc1nc2ccc(NC(=O)c3c(F)cccc3F)cc2s1 7.36 µM
Cc1ccc(/C(N)=N/OC(=O)c2ccc3c(c2)OCO3)cc1 0.464 µM
CC(O)c1ccc(OCCN(C)c2ccccn2)cc1 (stereo not given) 16.5 µM
COc1ccc(NC(=O)CSc2nc(SC)ns2)cc1 6.56 µM
CC1CCN(C(=O)c2cc3c(=O)n4ccccc4nc3s2)CC1 14.7 µM
COc1c(O)cc2oc(-c3ccc(O)cc3)cc(=O)c2c1O 2.33 µM
Cc1ccc(CC(=O)O/N=C(\N)c2ccccn2)cc1 4.14 µM
Cc1ccc2oc(C(=O)Nc3nonc3C)c(C)c2c1 4.65 µM
O=C(Nc1ccc(Cl)cc1)OCc1ccccn1 5.85 µM
Cc1ccsc1C(=O)Nc1ccc(OCc2ccccc2)cc1 1.65 µM
O=C(Nc1ccccc1F)c1ccc(Cn2cc(Cl)cn2)cc1 10.4 µM
Cc1cc(NC(=O)c2ccco2)ccc1-n1cnnn1 7.36 µM
CC(C)c1ccc(NC(=O)COc2ccc(F)cc2C(=O)c2cnn(-c3ccccc3)c2)cc1 2.93 µM
Cc1cc(C(=O)COC(=O)c2ccc(O)cc2)c(C)n1Cc1ccco1 1.85 µM
CC(C)(C)c1ccc(-c2noc(-c3ccno3)n2)cc1 1.17 µM
C/C(=N\NC(=O)c1sccc1C)c1ccncc1 2.93 µM
COc1ccc(C(=O)NCCSC2CCCCC2)cc1 7.36 µM
CC(=O)Nc1ccc(-c2nc3cc(Cl)ccc3o2)cc1 0.369 µM
Fc1ccccc1-c1nc(-c2ccccc2)no1 1.17 µM
Cc1cs/c(=N\N=C\c2ccc(O)cc2)n1Cc1ccco1 11.7 µM
Nc1nc2ccc(NC(=O)c3ccco3)cc2s1 7.36 µM
Cc1ccc(NC(=O)CCOc2ccccc2)cc1 5.85 µM and 8.26 µM
CCOc1ccc(NC(=O)Cc2ccccc2)cc1 2.61 µM
COC(=O)Nc1ccc(OCc2ccccc2)cc1 5.21 µM
O=C1CCC(=O)N1c1ccc(-c2nc3ccccc3s2)cc1 0.521 µM
C=C(C)CNC(=O)CCc1nnc(Cc2cccc(C(F)(F)F)c2)o1 11.7 µM
CC(C)CN1CCc2nc(Nc3ccc(F)cc3F)ncc2C1 7.36 µM
O=C(O)c1cnn(-c2nc(-c3ccc(F)cc3)cs2)c1C(F)(F)F 14.7 µM
O=C(Nc1ccccc1)OCCOc1ccccc1 3.69 µM
O=C(NNc1nc2cc3c(cc2s1)OCCO3)c1ccccc1 14.7 µM
Cc1ccc(NC(=O)OCc2cccs2)cc1 1.31 µM
C=CCc1c(C)nc2c(-c3ccccc3)cnn2c1N1CCOCC1 1.65 µM
Nc1nc2ccc(-c3nc4ccccc4o3)cc2s1 0.927 µM
CCOC(=O)NC(=O)CSc1nc(-c2ccc(C)c(C)c2)cn1-c1ccccc1 6.56 µM
COc1ccc(/C=C2/CCc3ccccc3C2=O)cc1OC 18.5 µM
O=C(NC1CCCCCC1)c1cc2c(=O)n3ccccc3nc2s1 10.4 µM
Cc1ccc(-c2nc(C#N)c(NCC3CCCO3)o2)cc1 (stereo not given) 13.1 µM
COc1ccc(NC(=S)Nc2ccccn2)cc1 2.93 µM
O=C(c1ccncc1)N1N=C(c2ccc(Cl)cc2)CC1c1ccccc1O (stereo not given) 6.56 µM
Nc1nnc(COc2ccc(Br)cc2Br)s1 5.21 µM
Nc1nc(Nc2cccc(Cl)c2)nc(NCc2ccco2)c1[N+](=O)[O-] 13.1 µM
COc1cc(SC)ccc1C(=O)NCC1CCCCC1 10.4 µM
COc1ccccc1N1CCN(C(=S)NC(=O)/C=C/c2ccccc2)CC1 9.27 µM
O=C(CNC(=O)c1ccccc1F)N/N=C/c1ccc2c(c1)OCO2 18.5 µM
Cc1nc(-c2nc(-c3c(C(=O)NN)noc3C)cs2)cs1 4.14 µM
CCC(=O)NC(=S)Nc1ccc(-c2nc3ccc(C)cc3s2)cc1 8.26 µM
COc1ccc(C(=O)NC(=S)Nc2ccccc2F)cc1 1.04 µM
Cc1sc(NC(=O)c2ccccc2)c(C#N)c1-c1ccccc1 0.826 µM
COc1ccccc1Oc1ncnc2c1cnn2-c1ccccc1 5.85 µM
COc1cc(SC)ccc1C(=O)NCCOc1ccccc1Cl 2.93 µM
COc1ccc(NC(=S)c2ccc(N(C)C)cc2)cc1 1.17 µM
CC(C)c1ccc(CNc2nc(-c3ccco3)nn2C(=O)c2ccc([N+](=O)[O-])cc2)cc1 2.07 µM
O=C(Nc1cccc(Cl)c1)OCc1ccccn1 6.56 µM
C=CCn1c(C)cc(C(=O)COC(=O)c2ccc(N)c([N+](=O)[O-])c2)c1C 1.85 µM
Cn1c(CNc2ccc(O)cc2)nc2ccccc21 16.5 µM
Cc1ccc(OCCn2cnc3c(N)ncnc32)cc1 16.5 µM
CN(C)c1ccc(/C=N/N=C/c2ccccc2O)cc1 2.61 µM
Cc1cc(OCc2cn3cccnc3n2)ccc1Cl 7.36 µM
Cc1ccc(NC(=O)c2sc3nc(N)c(C#N)cc3c2N)cc1 5.85 µM
Cc1ccc(Nc2ncnc3sc(C)c(C)c23)cc1 14.7 µM
